# Sampled rows, rich in hits. Any-hit rate of the full collection: about 2.4%.
# D2 ag-1: HTS Assay for Allosteric Agonists of the Human D2 Dopamine Receptor: Primary Screen for Agonists; AID 485358, 2010; D(2) dopamine receptor (Homo sapiens), P14416; HEK293 T-REx D2 cells, calcium flux agonist mode; activation, % at 2 µM; 340,000 compounds, 0.53% hits;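 active means activation over 3 SD above normal in the single-dose calcium agonist read, cut at about 30% in these data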
# Target sequence (P14416 whole entry, looked up): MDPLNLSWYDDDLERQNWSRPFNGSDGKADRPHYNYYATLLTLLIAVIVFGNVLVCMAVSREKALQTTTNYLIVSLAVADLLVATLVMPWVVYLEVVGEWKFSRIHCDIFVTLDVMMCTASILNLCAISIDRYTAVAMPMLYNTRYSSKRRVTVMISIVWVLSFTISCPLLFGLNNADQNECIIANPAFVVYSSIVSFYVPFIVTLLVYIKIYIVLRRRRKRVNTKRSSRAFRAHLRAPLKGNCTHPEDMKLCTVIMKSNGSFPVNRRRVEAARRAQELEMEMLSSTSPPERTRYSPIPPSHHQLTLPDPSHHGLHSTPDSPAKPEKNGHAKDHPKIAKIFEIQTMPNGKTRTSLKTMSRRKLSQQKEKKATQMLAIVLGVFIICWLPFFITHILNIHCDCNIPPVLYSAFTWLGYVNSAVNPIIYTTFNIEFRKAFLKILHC
#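 In this primary screen, compounds producing a positive calcium signal within 180 s of addition to tetracycline-induced, force-coupled HEK293 Trex D2 cells are flagged; cells are dye-loaded with a no-wash calcium kit beforehand.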
# D2 PAM-1: HTS Assay for Positive Allosteric Modulators of the Human D2 Dopamine Receptor: Primary Screen for Potentiators. 340,000 compounds, 0.34% hits. HEK293 T-REx D2, calcium flux, EC20 dopamine potentiation. D(2) dopamine receptor (Homo sapiens), P14416. AID 485347, 2010. potentiation, % at 10 µM;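 active means potentiation over 3 SD above the plate norm, cut at about 30% in these data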
#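 Primary screen. Calcium kinetics in induced HEK293 T-REx D2 cells: compound pre-addition 180 s, EC20 dopamine, 180 s more.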
# D2 antag: HTS Assay for Allosteric Antagonists of the Human D2 Dopamine Receptor: Primary Screen for Antagonists; HEK293 TREx D2 cells, calcium flux, dopamine EC80; inhibition, % at 10 µM; 340,000 compounds, 2% hits; AID 485344, 2010; in the data active means inhibition above about 30%; inactive means below that, where a call was filed
#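 Tetracycline-induced HEK293 TREx cells expressing D2 receptor forced-coupled to calcium signalling, loaded with no-wash calcium dye. Compounds added and calcium flux read 180 s, then dopamine added at EC80 and read a further 180 s.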
# D2 ag-2: Beta-Arrestin HTS for Positive Allosteric Modulators of the Human D2 Dopamine Receptor: Agonists; D(2) dopamine receptor (Homo sapiens), P14416; DiscoveRx PathHunter D2 beta-arrestin, luminescence, 90 min; 100% = 57 uM dopamine signal; activation, % (concentration not given with the values); 360,000 compounds, 0.084% hits; AID 624465, 2012; in the data active means activation above about 40%
#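 Agonist mode: compounds alone added to overnight-plated D2 PathHunter cells for 90 min at 37 C, with 57 uM final dopamine (EC100) defining full response. Beta-arrestin recruitment detected by chemiluminescent reagent, read after 1 h at ambient temperature.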
# D2 PAM-2: Beta-Arrestin HTS for Positive Allosteric Modulators of the Human D2 Dopamine Receptor: Potentiators; D(2) dopamine receptor (Homo sapiens), P14416; DiscoveRx D2 beta-arrestin cells, luminescence, 90 min; 100% = 57 uM dopamine signal; potentiation, % (concentration not given with the values); 360,000 compounds, 0.23% hits; in the data active means potentiation above about 50%
#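 PathHunter D2 cells, attached overnight at 37 deg C, received compound in DMSO plus dopamine at EC20 (50 nM final) for 90 min at 37 deg C. Beta-arrestin recruitment was read as luminescence after 1 h with detection reagent at ambient temperature.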
# Hits are given with their value; . = inactive; / = not tested or not shown.
SMILES,D2 ag-1,D2 PAM-1,D2 antag,D2 ag-2,D2 PAM-2
Cc1ccc(CN2C(=O)C3(c4ccccc42)N(c2cccc(C(F)(F)F)c2)C(=O)CS3(=O)=O)cc1 (stereo not given),/,.,/,/,/
Cc1ccc(NC(=O)CS(=O)CC(=O)N(CC(=O)NC2CCCC2)c2cccc(C)c2C)cc1 (stereo not given),.,.,55.4,.,.
Cc1cc(NC(=O)Nc2nc3c(s2)CCCCCC3)ccc1Br,.,.,/,/,/
CCOc1cc(CNC(=O)c2ccc3nc(C(C)C)oc3c2)cc(OCC)c1OCC,.,.,/,/,/
COC(=O)c1ccccc1NC(=O)Cn1ncc2c(C)n(Cc3ccc(F)cc3)c(C)c2c1=O,.,.,/,/,/
O=C1NC(=O)C(Nc2cccc3ccccc23)S1 (stereo not given),.,.,.,.,63
Cc1ccnc(N2C(=O)c3cccc4c([N+](=O)[O-])ccc(c34)C2=O)c1,.,.,.,.,51
Cc1ccc(NC(=O)Cn2c(=O)n(CCC(=O)N3CCc4ccccc4C3)c(=O)c3ccccc32)c(C)c1,.,/,/,/,/
O=C(c1cccc(Br)c1)N1CCN(C(=O)c2cccc(Br)c2)CC1,.,35,.,.,.
O=C(c1ccco1)N1CCN(Cc2c(F)cccc2Cl)CC1,/,/,/,.,.
Cc1ccc(-n2ncc(C#N)c2/N=C/N2CCN(C)CC2)cc1,.,.,37.3,.,.
COCCCNC(=S)NC1CC2CCCC(C1)N2Cc1ccco1 (stereo not given),.,.,.,.,.
CCOC(=O)c1cnn2c(C(F)(F)F)cc(-c3ccc(Br)cc3)nc12,.,.,/,/,/
C/C(=N\NC(=O)CSCc1ccc([N+](=O)[O-])cc1)c1ccccc1O,.,.,77.0,.,.
Cc1cc(/C=C2\NC(=S)N(C)C2=O)ccc1N1CCCC1,69.3,.,41.7,.,.
COc1cccc(CNC(=O)CN2C(=O)CCCc3ccccc32)c1OC,.,.,/,/,/
COc1ccc(-c2cc(N)n(S(=O)(=O)c3c(F)c(F)c(F)c(F)c3F)n2)cc1OC,.,.,35,.,.
CC(C)(C)C(=O)Cn1c(=O)n(CCCCCC(=O)NCc2ccc3c(c2)OCO3)c(=O)c2sccc21,.,.,/,/,/
OC(CNCC1CCCO1)COc1ccc(OCC(O)CNCC2CCCO2)cc1 (stereo not given),.,43,.,.,.
CC1=C(C(=O)NCCN2CCN(C)CC2)C2(CCC(C)CC2)OC1=O (stereo not given),.,.,61,.,.
Cc1cc(OCc2cc(C(=O)N3CCN(C)C(=O)[C@@H]3C)no2)cc(C)c1Cl,.,30.4,.,.,.
Cc1sc2ncn(CC(=O)N3CCN(c4ccccc4)CC3)c(=O)c2c1S(=O)(=O)N1CCC(C)CC1,.,.,/,/,/
CCOC(=O)C1=C(O)C(=O)N(c2ccc(S(N)(=O)=O)cc2)C1c1ccc(OC)cc1OC (stereo not given),.,41.6,.,.,.
CC(CSc1nnnn1-c1ccccc1)Cn1c(N2CCCC2)nc2c1c(=O)[nH]c(=O)n2C (stereo not given),.,.,.,.,.
COc1ccccc1N1CCN(C2CCCN(S(=O)(=O)c3cccc(Cl)c3)C2)CC1 (stereo not given),.,.,53.3,.,.
SMILES,D2 ag-1,D2 PAM-1,D2 antag,D2 ag-2,D2 PAM-2
Cc1ccc(N2C(=O)c3ccccc3NC2C(C)Cc2ccc3c(c2)OCO3)cc1 (stereo not given),.,.,34,.,.
CC(CNc1nc2ccccc2c2nc(-c3ccccc3)nn12)c1ccccc1 (stereo not given),/,.,/,/,/
COc1cccc(CNC(=O)Cn2c(=O)n3nc(-c4cccc(C)c4)nc3c3ccccc32)c1,.,.,/,/,/
CCc1cccc(C)c1NC(=O)c1cc(S(=O)(=O)N2CCCCCC2)cn1C,/,.,/,/,/
O=C1/C(=C/c2cccc(Cl)c2)SC(=S)N1CCC(=O)N1CCCCC1CCO (stereo not given),.,.,.,.,.
O=C(O)c1nn(CCOc2ccc(Br)cc2)c(=O)c2ccccc12,.,.,.,.,.
CC1=CC(C)(C)Nc2ccc(OC(=O)c3ccco3)cc21,.,.,.,.,51
O=C(CSc1nnnn1Cc1ccccc1)NCC(=O)c1ccccc1,.,.,.,.,.
CCOc1ccc2nc(NC(=O)COC)sc2c1,.,34,.,.,.
O=C(c1cccs1)N1CCN(c2ccccc2)CC1,.,.,31,.,.
CCCN1CCC(=O)N([C@H](CN=[N+]=[N-])Cc2ccccc2)CC1,.,.,37.5,.,.
Cc1ccc(CNC(=O)c2ccc(Cn3c(SCc4ccc(F)cc4)nc4cccnc43)cc2)o1,.,/,/,/,/
COc1c(C)cc(S(=O)(=O)Nc2cccc(-c3ccc(N4CCOCC4)nn3)c2)c(C)c1C,.,.,/,/,/
O=C(Nc1cccc([N+](=O)[O-])c1)Nc1cnccn1,38,.,.,.,.
Cc1c(C)c2ccc(OCC(=O)Nc3ccccn3)cc2oc1=O,.,.,35.9,.,.
COc1ccc(N2C(=O)C(Cl)=C(N3CCCC(C)C3)C2=O)cc1 (stereo not given),.,.,.,.,.
CCCCSc1nnc(-c2c[nH]c3ccccc23)n1C,.,.,.,.,.
CCc1ccc(N(C(=O)CCC(=O)Nc2cc(C)on2)C(C(=O)NC2CCCC2)c2ccco2)cc1 (stereo not given),.,.,33,.,.
COc1ccccc1NC(=O)c1ccc2oc(=O)c(S(=O)(=O)c3ccccc3)cc2c1,.,.,/,/,/
Cc1c(Cl)cccc1-n1nc(C)c2c(C)cc(=O)n(CC(=O)N3CCCc4ccccc43)c21,.,.,/,/,/
CNc1nc(NC)nc(NNC(=O)c2ccccc2)n1,/,/,/,.,.
COC(=O)c1ccc2c(C)c(C(C)(C)O)[nH]c2c1,.,.,45,.,.
C/C(CCc1ccccc1)=N\NC(=S)NCCc1ccccc1,.,30.8,.,.,.
Cc1cccc(NC(=O)CCCN2C(=O)c3ccccc3C2=O)n1,.,.,34,.,.
Cc1nc2ncnn2c(C)c1CCC(=O)N1CCN(c2cccc(Cl)c2)CC1,/,.,/,/,/
NC(=O)c1c(NC(=O)c2ccccc2)sc2c1CCN(Cc1ccccc1)C2,44,.,.,.,.
Cc1cc(C)c(S(=O)(=O)N2CCN(Cc3nc4ccc(C)cc4o3)CC2)c(C)c1,.,.,/,/,/
